Experiment [1] can be described thus: qHTS RealTime-Glo MT Cell Viability Assay in HEK293 cells - 0 hour (AID 1224880). Further: top concentration of the series differs between compounds; nearly all actives have a fitted effect of over 45% in size. The method in brief:
(§1)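 Nonlytic bioluminescent viability monitoring. HEK293 at 600 cells/well with reagent; 5 h settle; compound transfer by pintool; plates held at 37 C and read at set time points.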

Experiment [2] in a line: A CellTox Green Cytotoxicity Assay to monitor cytotoxicity in HEK293 cells - 32 hour (AID 1224881). Further: nearly all actives have a fitted effect of over 40% in size. The procedure, abridged:
(§2)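 Cytotoxicity was tracked continuously in HEK293 cells by a DNA-binding dye excluded from viable cells. Compounds were transferred in DMSO 5 h after seeding; fluorescence was recorded at intervals up to 40 h.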

The nature of experiment [3]: A CellTox Green Cytotoxicity Assay to monitor cytotoxicity in HepG2 cells - 0 hour (AID 1224882). Further: nearly all actives have a fitted effect of over 35% in size. Further: potency means the concentration at half of the fitted maximal effect. The method in brief:
(§3)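 Real-time, homogeneous cytotoxicity readout: dead-cell DNA staining by CellTox Green in HepG2 monolayers, fluorescence measured at timed intervals up to 40 h of continuous compound exposure.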

Experiment [4] can be described thus: A CellTox Green Cytotoxicity Assay to monitor cytotoxicity in HEK293 cells - 8 hour (AID 1224884). Further: nearly all actives have a fitted effect of over 35% in size. The procedure, abridged: as §2
Experiment [5] can be described thus: qHTS RealTime-Glo MT Cell Viability Assay in HepG2 cells - 16 hour (AID 1224885). Further: nearly all actives have a fitted effect of over 50% in size. The method in brief: (§4)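 HepG2 cells (600/well) were dispensed with RealTime-Glo reagents, incubated 5 h at 37 °C, then treated with compounds in DMSO for up to 40 h. Nonlytic NanoLuc luminescence reflecting viable cells was read at each stated time point.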
Experiment [6] can be described thus: qHTS RealTime-Glo MT Cell Viability Assay in HEK293 cells - 24 hour (AID 1224886). Further: nearly all actives have a fitted effect of over 50% in size. Further: potency means the concentration at half of the fitted maximal effect. The procedure, abridged: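 HEK293 cells seeded with NanoLuc/prosubstrate reagent, rested 5 h at 37 C, then dosed and kept at 37 C up to 40 h. Nonlytic real-time luminescence from viable cells read at 0, 8, 16, 24, 32 and 40 h.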
Experiment [7] is described as follows: A CellTox Green Cytotoxicity Assay to monitor cytotoxicity in HEK293 cells - 16 hour (AID 1224888). Further: nearly all actives have a fitted effect of over 35% in size. The procedure, abridged: as §2
The nature of experiment [8]: qHTS RealTime-Glo MT Cell Viability Assay in HepG2 cells - 0 hour (AID 1224889). Further: nearly all actives have a fitted effect of over 50% in size. The method in brief: as §4
A short description of experiment [9]: A CellTox Green Cytotoxicity Assay to monitor cytotoxicity in HepG2 cells - 8 hour (AID 1224890). Further: nearly all actives have a fitted effect of over 45% in size. Further: potency means the concentration at half of the fitted maximal effect. The method in brief:
as §3

Experiment [10] can be described thus: qHTS assay to identify small molecule antagonists of the estrogen receptor alpha (ER-alpha) signaling pathway using the BG1 cell line in the presence of 0.1 nM 17-beta-estradiol - cell viability counter screen (AID 1259241). Further: nearly all actives have a fitted effect of over 40% in size. The method in brief:
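VM7Luc4E2 cells (endogenous full-length ER-alpha, 4xERE-luciferase), cultured 5 days in charcoal-stripped serum, exposed to compounds with 0.1 nM 17beta-estradiol (final) for 22 hr at 37C. Viability read in same wells as live-cell protease fluorescence after 30 min.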

A short description of experiment [11]: qHTS assay to identify small molecule antagonists of the androgen receptor (AR) signaling pathway using the MDA cell line in the presence of 0.5 nM R1881 - cell viability counter screen (AID 1259242). Further: nearly all actives have a fitted effect of over 45% in size. The procedure, abridged:
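Cytotoxicity toward MDA-kb2 cells is measured by CellTiter-Fluor live-cell protease fluorescence after 16 hr compound exposure at 37C in the presence of 0.5 nM R1881 stimulator.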

The target in experiment [12] is Estrogen receptor (Homo sapiens) (UniProt P03372). The experiment in a line: qHTS assay to identify small molecule antagonists of the estrogen receptor alpha (ER-alpha) signaling pathway using the BG1 cell line in the presence of 0.1 nM 17-beta-estradiol (AID 1259244). Further: nearly all actives have a fitted effect of over 50% in size. The procedure, abridged: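 After 5 days in hormone-depleted medium (charcoal-stripped serum, no phenol red), VM7Luc4E2 cells were seeded, incubated 24 h, then co-treated with compound and 0.1 nM (final) estradiol for 22 h before luminescence detection.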
Chain of Estrogen receptor (Homo sapiens) (P03372 whole entry, looked up): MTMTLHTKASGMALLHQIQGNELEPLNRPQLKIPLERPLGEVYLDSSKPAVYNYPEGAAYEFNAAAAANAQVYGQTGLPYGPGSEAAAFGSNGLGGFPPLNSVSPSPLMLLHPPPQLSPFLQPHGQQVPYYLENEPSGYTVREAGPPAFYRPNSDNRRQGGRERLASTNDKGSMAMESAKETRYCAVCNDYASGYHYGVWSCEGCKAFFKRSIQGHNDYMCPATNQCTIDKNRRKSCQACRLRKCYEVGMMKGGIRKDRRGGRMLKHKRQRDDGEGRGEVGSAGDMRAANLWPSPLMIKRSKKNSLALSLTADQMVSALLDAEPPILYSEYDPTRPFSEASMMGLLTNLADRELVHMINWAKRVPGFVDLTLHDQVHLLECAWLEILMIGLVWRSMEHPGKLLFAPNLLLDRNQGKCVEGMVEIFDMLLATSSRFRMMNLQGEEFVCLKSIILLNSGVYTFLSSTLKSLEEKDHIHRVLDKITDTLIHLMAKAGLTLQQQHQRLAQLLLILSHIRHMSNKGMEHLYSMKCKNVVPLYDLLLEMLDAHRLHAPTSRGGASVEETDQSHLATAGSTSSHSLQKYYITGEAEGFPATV

Experiment [13] can be described thus: qHTS assay to identify small molecule HDAC inhibitors (AID 1259364). Further: top concentration of the series differs between compounds; nearly all actives have a fitted effect of over 45% in size. The procedure, abridged:
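Homogeneous cell-based luminescent assay of endogenous class I/II HDAC activity; HCT-116 cells, 2 h compound exposure, 30 min HDAC-Glo development at RT.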

Experiment [14] can be described thus: qHTS assay to identify small molecule HDAC inhibitors - cell viability counter screen (AID 1259365). The procedure, abridged:
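Wild-type HCT-116 cells, 1,500/well, cultured overnight, then compound-treated 2 h at 37 C. Viability measured as ATP luminescence with CellTiter-Glo after 30 min at room temperature.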

Experiment [15] in a line: qHTS assay to identify small molecule agonists of the sonic hedgehog signaling (Shh) pathway - cell viability counter screen (AID 1259366). Further: nearly all actives have a fitted effect of over 50% in size. The method in brief:
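NIH/3T3-derived Gli1-Luc reporter cells, 2,000 per well, received compound after 4 h and were treated about 23 h at 37C. Viability measured in the same wells by CellTiter-Fluor fluorescence after 1 h.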

Experiment [16] in a line: qHTS assay to identify small molecule antagonists of the sonic hedgehog signaling (Shh) pathway - cell viability counter screen (AID 1259367). Further: nearly all actives have a fitted effect of over 55% in size. The method in brief: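 Using CellTiter-Fluor, viability of Gli1-Luc reporter 3T3 cells is read by fluorescence in the wells used for the Shh luciferase assay. Treatment lasts 23 hr with conditioned medium, then reagent 1 hr at 37C.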

Experiment [17] is described as follows: qHTS RealTime-Glo MT Cell Viability Assay in HEK293 cells - 8 hour (AID 1224887). Further: nearly all actives have a fitted effect of over 50% in size. Further: potency means the concentration at half of the fitted maximal effect. The procedure, abridged:
as §1

Experiment [18] is described as follows: qHTS assay to identify small molecule phospholipidosis (PLD) inducers (AID 1259344; active means well fitted curve in the direction sought with a large enough effect; an effect the other way counts as inactive or inconclusive; further: potency means the concentration at half of the fitted maximal effect). The method in brief: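 Fluorescent phospholipid staining (LipidTOX Red) measured by automated microscopy in fixed HepG2 cells after 24 h treatment; nuclei counterstained with Hoechst 33342; amiodarone as reference inducer.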
Experiment [19] addresses Androgen receptor (Homo sapiens) (UniProt P10275). The experiment in a line: qHTS assay to identify small molecule antagonists of the androgen receptor (AR) signaling pathway using the MDA cell line in the presence of 0.5 nM R1881 (AID 1259243). Further: nearly all actives have a fitted effect of over 50% in size. The procedure, abridged:
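Steps: seed MDA-kb2 cells, incubate 5 hr at 37C; pin-transfer compounds in DMSO; add R1881 to 0.5 nM final; incubate 16 hr; add ONE-Glo, wait 30 min at room temperature; read luminescence.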

Unmarked numbers belong to inactive results. Records with an inconclusive call do not appear. The source made the active and inactive calls. Unless noted, the call rests on the fitted dose curve; in most records, active means well fitted curve in the direction sought with a large enough effect in the repeat runs; inconclusive means weak or mixed curves; inactive means no such curve, though single readings can be large; an effect the other way counts as inactive or inconclusive.

Chain of Androgen receptor (Homo sapiens) (P10275 whole entry, looked up): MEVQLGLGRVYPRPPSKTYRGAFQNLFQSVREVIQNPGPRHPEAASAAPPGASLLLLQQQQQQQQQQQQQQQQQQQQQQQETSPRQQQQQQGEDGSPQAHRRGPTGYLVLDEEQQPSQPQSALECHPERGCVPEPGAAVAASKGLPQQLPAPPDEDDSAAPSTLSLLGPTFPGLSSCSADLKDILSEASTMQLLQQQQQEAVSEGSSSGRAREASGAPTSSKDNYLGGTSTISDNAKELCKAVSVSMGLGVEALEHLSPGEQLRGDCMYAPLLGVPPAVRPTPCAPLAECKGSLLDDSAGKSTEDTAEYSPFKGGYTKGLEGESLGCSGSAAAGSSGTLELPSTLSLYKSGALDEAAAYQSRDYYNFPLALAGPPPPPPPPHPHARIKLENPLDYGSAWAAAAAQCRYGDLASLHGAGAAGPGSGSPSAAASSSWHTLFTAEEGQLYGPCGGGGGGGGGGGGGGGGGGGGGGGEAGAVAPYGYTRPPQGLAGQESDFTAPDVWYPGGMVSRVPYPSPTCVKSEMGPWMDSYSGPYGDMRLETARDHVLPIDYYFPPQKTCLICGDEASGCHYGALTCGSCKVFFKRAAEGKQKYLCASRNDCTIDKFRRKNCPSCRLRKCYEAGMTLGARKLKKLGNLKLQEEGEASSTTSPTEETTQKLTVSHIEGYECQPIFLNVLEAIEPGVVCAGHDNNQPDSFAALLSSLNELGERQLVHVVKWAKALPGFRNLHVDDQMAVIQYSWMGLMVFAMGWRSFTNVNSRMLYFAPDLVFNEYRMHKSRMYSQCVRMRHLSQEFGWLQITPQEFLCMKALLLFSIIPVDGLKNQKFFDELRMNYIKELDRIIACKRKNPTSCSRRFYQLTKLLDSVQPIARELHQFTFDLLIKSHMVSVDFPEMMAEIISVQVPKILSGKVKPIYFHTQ

Regarding `C=C(C)C(=O)OCCC(F)(F)C(F)(F)C(F)(F)C(F)(F)C(F)(F)C(F)(F)F`, the Potency result in [1], in experiment [2], in experiment [3], in [4], in experiment [5] and in [6] was “inactive” in each case. Further, the Potency entry in experiment [7], in experiment [8], in experiment [9], in experiment [10], in experiment [11] and in experiment [12] was “inactive” each time. Moreover, the Potency entry in experiment [13], in experiment [14], in [15] and in experiment [16] was “inactive” in each case.
For `COc1cc(C(C)=O)ccc1OCCCN1CCC(c2noc3cc(F)ccc23)CC1`, the Potency result in [1], in experiment [2], in experiment [3], in experiment [4], in [5] and in experiment [7] was “inactive” throughout. The Potency entry in [8], in [9], in experiment [10], in experiment [11], in experiment [12] and in experiment [13] was “inactive” throughout. Also, the Potency result in [14], in experiment [15] and in experiment [16] was “inactive” in each case. Further, the Potency in [6] is 9.52 µM (active); in [17], 9.52 µM (active); in [18], 1 µM (active).
Regarding `O=C(O)CN1C(=O)c2cccc3cccc(c23)C1=O`, the Potency entry in experiment [1], in experiment [2], in experiment [3], in [4], in [5] and in [6] was “inactive” throughout. In addition, the Potency result in experiment [17], in [7], in experiment [8], in experiment [9], in [10] and in experiment [11] was “inactive” each time. Further, the Potency result in experiment [18], in experiment [13], in [14] and in experiment [15] was “inactive” throughout.
In the case of `O=P(O)(O)Oc1ccccc1`, the Potency entry in experiment [1], in experiment [2], in experiment [3], in [4], in experiment [5] and in experiment [6] was “inactive” throughout. In addition, the Potency result in experiment [7], in experiment [8], in [9], in [10], in experiment [11] and in [12] was “inactive” each time. Further, the Potency entry in experiment [13], in [14], in experiment [15] and in experiment [16] was “inactive” throughout.
As for `O=NN(CCCl)C(=O)NCCCl`, the Potency result in [1], in [2], in experiment [4], in experiment [5], in [6] and in experiment [17] was “inactive” throughout. The Potency result in experiment [7], in experiment [8], in [10], in [11], in experiment [19] and in experiment [12] was “inactive” throughout. The Potency entry in [18], in experiment [13], in experiment [14], in experiment [15] and in [16] was “inactive” each time. The Potency in experiment [3] and in experiment [9] was 5.35 µM (active) throughout.
Regarding `CCC(CO)(CO)[N+](=O)[O-]`, the Potency entry in [1], in experiment [2], in [3], in experiment [4], in experiment [5] and in experiment [6] was “inactive” throughout. The Potency entry in [17], in experiment [7], in experiment [8], in experiment [9], in experiment [10] and in [11] was “inactive” throughout. For the same compound, the Potency result in experiment [12], in [13], in experiment [14], in [15] and in [16] was “inactive” in each case.
As for `CC(C)COC(=O)COc1cc(Cl)c(Cl)cc1Cl`, the Potency result in experiment [1], in experiment [2], in [3], in experiment [4], in experiment [5] and in experiment [6] was “inactive” throughout. Further, the Potency entry in [17], in experiment [7], in experiment [8], in experiment [9], in experiment [10] and in experiment [11] was “inactive” each time. Also, the Potency entry in experiment [12], in [13], in experiment [14], in experiment [15] and in [16] was “inactive” throughout.
On to `CS(=O)(=O)c1ccc([C@@H](C[C@H]2CCC(=O)C2)C(=O)Nc2cnccn2)cc1Cl`, for which the Potency result in [1], in experiment [2], in [3], in experiment [4], in experiment [5] and in [6] was “inactive” throughout. In addition, the Potency entry in experiment [17], in experiment [7], in experiment [8], in [9], in experiment [11] and in [12] was “inactive” each time. Besides, the Potency entry in experiment [13], in experiment [14], in experiment [15] and in [16] was “inactive” each time.
